Bcl-2 Bim block = disrupts Bim peptide binding to human Bcl-2. Bead-based flow cytometry, Bim peptide-Bcl-2 binding. inhibition, % at 10 µM. 190,000 compounds, 0.06% hits. AID 950. P10415; in the data active = inhibition above about 40%;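 also: 0% = no compound wells with probe peptide and 100% = reference peptide inhibitor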
Target sequence (P10415 whole entry, looked up): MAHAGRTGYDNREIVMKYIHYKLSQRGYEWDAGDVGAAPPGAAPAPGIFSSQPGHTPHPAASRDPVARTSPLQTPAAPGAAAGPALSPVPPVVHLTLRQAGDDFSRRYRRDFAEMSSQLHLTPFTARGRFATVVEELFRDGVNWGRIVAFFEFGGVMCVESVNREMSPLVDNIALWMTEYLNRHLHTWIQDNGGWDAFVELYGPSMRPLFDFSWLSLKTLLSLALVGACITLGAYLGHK
Bim-Bcl-W = disrupts Bim peptide binding to human Bcl-W. AID 952. inhibition, % at 10 µM. 190,000 compounds, 0.02% hits. Q92843. bead-based flow cytometry;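 also: 0% = bound tracer without compound and 100% = peptide blocker; higher means less fluorescent Bim peptide bound to Bcl-W beads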
Bcl-XL Bim block = human Bim-Bcl-XL interaction inhibition; Q07817; Bim peptide-Bcl-XL binding, bead flow cytometry, fluorescence; inhibition, % at 10 µM; 190,000 compounds, 0.04% hits
Arbovirus anti = arbovirus infection inhibition; arbovirus infection cell-based antiviral screen; inhibition, % at 10 µM; 200,000 compounds, 0.37% hits; in the data active = inhibition above about 30%
Bim-Bcl-B = disrupts Bim peptide binding to human Bcl-B; AID 951; 190,000 compounds, 0.073% hits; bead-based flow cytometry; inhibition, % at 10 µM;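 also: 0% = tracer peptide without compound and 100% = reference inhibitor peptide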
Target sequence (Q9HD36 whole entry, looked up): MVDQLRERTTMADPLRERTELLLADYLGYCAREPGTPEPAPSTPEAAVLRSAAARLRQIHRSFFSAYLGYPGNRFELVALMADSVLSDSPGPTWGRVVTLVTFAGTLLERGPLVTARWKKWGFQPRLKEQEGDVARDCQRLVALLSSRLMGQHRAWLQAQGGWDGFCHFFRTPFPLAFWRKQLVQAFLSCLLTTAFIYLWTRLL
Bfl-1 Bim block = disrupts Bim binding to human Bfl-1; AID 1008; Q16548; Bead-based flow cytometry, Bim-Bfl-1 binding inhibition; 190,000 compounds, 0.12% hits; inhibition, % at 10 µM;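 also: 0% = wells without compound plus tracer and 100% = blocker peptide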
* = called active by the depositor. Rows were chosen to be rich in hits. Some 0.56% of all compounds tested hit in one or more screens of this group. Rule as the data show it, unless noted: active = inhibition above about 40%.

SMILES | Bcl-2 Bim block | Bim-Bcl-W | Bcl-XL Bim block | Arbovirus anti | Bim-Bcl-B | Bfl-1 Bim block
Cc1cccc(C)c1-n1cccc1/C=C1/C(=N)N2C(=NC1=O)SN=C2S(C)(=O)=O | -2 | -1 | 0 | 59* | -2 | -3
O=C(CSc1nnc(NC(=O)c2c(F)cccc2F)s1)Nc1ccc(F)cc1 | -4 | -5 | -5 | 37* | -4 | -8
Cc1nc(S/C(=C/c2ccc(-c3cccc(Cl)c3)o2)C(=O)O)n[nH]1 | 2 | 9 | 2 | 33* | 0 | -2
CC(C)(C)c1ccc(C(=O)NC(=S)NCC2CCCO2)cc1 (configuration not stated) | -3 | -7 | -13 | 40* | -6 | -3
O=C(Nc1nc2ccccc2s1)c1ccc(N2CCCCC2)c([N+](=O)[O-])c1 | -9 | -8 | -7 | 38* | -7 | -5
O=C(Nc1sc2c(c1C(=O)O)CCCCC2)c1cccs1 | -1 | 0 | -2 | 46* | -2 | -4
O=C(Nc1sc2c(c1C(=O)O)CCCCC2)c1ccccc1F | 0 | 0 | -3 | 38* | 0 | -4
O=C(CNC(=S)N(Cc1ccccc1)Cc1cccnc1)NCCN1CCOCC1 | 0 | -1 | -1 | 13 | 1 | 4
Cc1ccc(-c2ccc(/C=C3\SC(N4CCOCC4)=NC3=O)o2)cc1 | 17 | 17 | 11 | 16 | 2 | 41*
COc1ccccc1NS(=O)(=O)c1ccc(C)c(NC(=O)c2ccc(S(=O)(=O)N3CCCCCC3)cc2)c1 | -2 | -4 | -7 | -2 | -12 | -2
C=CCOc1c(Br)cc(/C=N/Nc2ccc(C(=O)O)cc2)cc1OCC | 2 | 7 | 6 | 31* | 4 | 0
CCCC(=O)Oc1ccccc1C1SCc2cc(C)c(C)cc2CS1 | -14 | -3 | -8 | 32* | -6 | -15
Cc1cc(C)c2cc(CN(Cc3cccnc3)C(=O)c3ccc(F)cc3)c(Cl)nc2c1 | -6 | 0 | -13 | 91* | -6 | -9
Cc1[nH]nc(SCC(=O)NCc2ccc(F)cc2)c1[N+](=O)[O-] | 30 | 30 | 42* | 1 | 24 | 36
CC(=O)Nc1cccc(Oc2ncnc3scc(-c4ccccc4)c23)c1 | 0 | -4 | -6 | 45* | -2 | 1
O=C(CN1CCN(c2nc(-c3ccccc3)cs2)CC1)NNC(=O)c1ccco1 | -2 | -4 | -1 | 7 | -13 | -3
Cn1c(-c2c(N)n(CCCc3ccccc3)c3nc4ccccc4nc23)nc2ccccc21 | 0 | 2 | -1 | -28 | -8 | -4
O=C(Nc1nc(-c2ccc(Cl)cc2Cl)cs1)c1ccc(OCC2CCCO2)cc1 (configuration not stated) | 0 | -2 | -2 | 68* | -4 | 0
Cc1ccccc1NC(=O)c1sc2nc3c(c(-c4ccco4)c2c1N)CCC3 | 5 | 8 | 6 | 4 | 2 | 2
CCOCCCNC(=S)N1CCN(Cc2ccco2)CC1 | -1 | -1 | 1 | -2 | -2 | -3
O=C(O)c1csc(N/N=C/c2ccc(Br)cc2)n1 | -1 | -2 | -3 | 46* | -3 | 1
O=[N+]([O-])c1ccc(-n2cnc3ccccc32)c([N+](=O)[O-])c1 | 0 | -2 | -2 | -15 | -8 | 0
CSC1=NSC2=NC(=O)/C(=C\c3coc4ccccc4c3=O)C(=N)N12 | -3 | -2 | -4 | 5 | -6 | 1
O=C(Nc1nnc(SCc2ccc(F)cc2)s1)c1ccc2ncsc2c1 | -6 | -5 | -8 | -8 | -9 | -12
Cc1ccc(N=Cc2cc3c(cc2O)OC(N)=C(C#N)C3c2ccccc2)cc1 (configuration not stated) | -6 | -1 | -6 | -2 | -10 | -7
SMILES | Bcl-2 Bim block | Bim-Bcl-W | Bcl-XL Bim block | Arbovirus anti | Bim-Bcl-B | Bfl-1 Bim block
COc1cc(NC(=O)c2ccc3c(c2)OCO3)c2ncccc2c1 | -3 | 0 | -1 | -8 | -2 | 0
Cc1cccc(OCCSCc2nc3ccccc3[nH]2)c1 | 0 | -1 | -1 | 9 | 0 | -2
CC(=O)Nc1ccc(SCC(=O)N(CCC#N)c2cc(C)cc(C)c2)cc1 | -5 | 0 | -3 | 49* | -2 | -1
O=C(CCCN1C(=O)/C(=C/c2cccs2)SC1=S)Nc1ccc(C(=O)O)cc1 | 0 | 0 | 0 | 22 | 1 | -2
O=S1(=O)CCN(OCc2ccc(Cl)cc2)CC1 | 1 | 1 | 0 | -1 | 1 | 7
CC(C)CC(=O)Nc1sc2c(c1C(=O)O)CCCCC2 | -1 | -5 | -6 | 16 | -2 | -2
COc1ccc(CNC(=O)Cn2cncn2)cc1OC | 2 | 6 | 3 | 10 | 8 | 0
O=C(CCCN1C(=O)/C(=C/c2cccs2)SC1=S)Nc1cccc(C(=O)O)c1 | 0 | 3 | -2 | 38* | -1 | 0
CC1CCc2c(sc(NC(=O)c3ccccc3C(=O)O)c2C#N)C1 (configuration not stated) | -2 | 0 | 0 | 59* | -2 | -5
CCOCCCNC(=S)NCCCNc1nc2c(C)cc(C)cc2cc1C#N | 0 | 1 | -1 | -26 | -9 | 1
COc1ccc2oc3cc(C)[n+]([O-])c(-c4ccc(C)cc4)c3c2c1 | -8 | 6 | 2 | 46* | 0 | -17
Cc1cc([N+](=O)[O-])ccc1NC(=O)c1cncc(Br)c1 | -7 | -3 | -7 | 3 | -9 | -15
COc1ccc(Cn2c(C)c(C)c(C#N)c2NC(=O)Nc2ccccc2)cc1 | -8 | -2 | 2 | 7 | -8 | -11
C/C(=N\NC(=O)c1ccccc1)c1nc2ccccc2n1C | -4 | -6 | -5 | 41* | -5 | -6
CSc1nc(-c2ccc(Cl)cc2Cl)[nH]c(=O)c1C#N | -1 | 0 | -5 | 42* | -4 | 0
CCOc1cccc(C(=O)Nc2ccccc2N2CCN(C(=O)C(C)C)CC2)c1 | 2 | 6 | -3 | 35* | -3 | 0
Cc1ccc(-c2cc(C(=O)Nc3cc(C)ccc3C)[nH]n2)c(O)c1 | 2 | 1 | -1 | 2 | 1 | 2
Cc1ccc(N2C(=O)C3CC(c4ccccc4)=C4C5C=CC(C6C(=O)N(c7ccc(C)cc7C)C(=O)C56)C4C3C2=O)c(C)c1 (configuration not stated) | -9 | 1 | -2 | -1 | -7 | -9
CCc1cc(C(=O)O)c(NC(=O)C(c2ccccc2)c2ccccc2)s1 | -7 | 0 | -2 | 35* | -6 | -8
c1ccc(Cc2noc(CN3CCCC(CN4CCOCC4)C3)n2)cc1 (configuration not stated) | 0 | -3 | -4 | -1 | 0 | -4
O=Cc1ccccc1OS(=O)(=O)c1ccccc1 | -5 | -2 | 0 | -4 | -2 | -1
CCC(/C=C1\Sc2ccc(OC)cc2N1CCO)=C\c1sc2ccc(OC)cc2[n+]1CCO | 60* | 40* | 51* | -19 | 14 | 62*

Bioassay records from PubChem.
